According to PMC5540273 (PLoS ONE, 2017):

Tested on: BMX
Conditions: concentration: 1 μM, replicates: in singlicate; n = 1
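Further: KINOMEscan kinase panel screen.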

Compound | %Inh
Cc1c2ccc(N(C)c3ccnc(Nc4cccc(S(N)(=O)=O)c4)n3)cc2nn1Cc1ccccc1.Cl.Cl [GW787226] | 6%
Fc1ccc(-c2ncn(CCCN3CCOCC3)c2-c2cccnc2)cc1 [SB-211743] | 0%
COc1ccc(Nc2ncc(C#N)c(Nc3ccccc3C(N)=O)n2)cc1N1CCN(C)CC1.Cl [GSK1558669] | 75%
O=c1cc(N2CCOCC2)nc2n(Cc3cccc4ccccc34)ccn12 [GSK2333389] | 7%
CCc1nc(-c2cccc(C)c2)c(-c2ccnc(NCc3ccccc3)c2)s1 | 0%
O=C(NCCNc1ccnc(Nc2ccc(F)cc2)n1)c1cc2ccccc2s1 [GSK1379874] | 1%
O=C(NCCNc1ccnc(Nc2ccc(F)cc2)n1)Nc1ccccc1F [GSK1379880] | 0%
CN(C(=O)c1ccc(-c2cc(-c3c[nH]nc3-c3ccccn3)ccn2)cc1)C1CCOCC1 [GW810083] | 0%
O=C(Nc1n[nH]c2cc(-c3cccc(F)c3)ccc12)C1CC1 [SB-735464] | 0%
Cc1nnc(-c2ccc(C)c(-c3ccc(C(=O)Nc4ccc(NS(C)(=O)=O)cc4)cc3)c2)o1 [GW702865] | 16%
COc1ccc(S(=O)(=O)NC2CCN(c3cc(C)nc(Nc4cccc(C#N)c4)n3)CC2)cc1.O=C(O)C(F)(F)F [GSK1653539] | 3%
O=C(NOCC1CC1)c1ccc(F)c(F)c1Nc1ccc(I)cc1Cl | 0%
COc1cc2c(cc1OC[C@@H](O)CO)ncc1c3ccc(C#N)cc3[nH]c21 | 0%
NS(=O)(=O)CCc1cccc(Nc2nccc(-c3c(-c4cccc(NC(=O)c5c(F)cccc5F)c4)nn4ccccc34)n2)c1 [GSK336735] | 94.6%
COc1ccc(CNC(=O)NC2CCN(c3ccnc(Nc4ccc(OC)cc4)n3)C2)cc1 (stereo not shown) [GSK1379727] | 6%
c1ccc(-c2cc(-c3c[nH]nc3-c3ccccn3)ccn2)cc1 [GW576604] | 3%
Cn1cc(-c2ccc3c(c2)CCN3C(=O)Cc2ccccc2Cl)c2c(N)ncnc21 [GSK2608885] | 93.2%

Compound | %Inh
Cc1nnc(-c2ccc3ncc(-c4ccc(S(C)=O)cc4)n3c2)o1 (stereo not shown) | 0%
Cc1ccc(NC(=O)c2ccnc(N3CCN(C)CC3)c2)cc1-c1ccc(C(=O)NCC2CC2)cc1 [GW775604] | 0%
CN(C1=C(c2ccccc2)C(=O)NC1=O)c1ccccc1 [SB-334860] | 13%
Cc1ccc(C(=O)NCC(N)=O)cc1-n1c(C)cc(OCc2ccc(F)cc2F)c(Br)c1=O | 24%
NCC(NC(=O)c1cc(-c2cn[nH]c2)c(-c2ccnc3[nH]ccc23)s1)c1ccccc1.O=C(O)C(F)(F)F.O=C(O)C(F)(F)F (stereo not shown) [GSK1325775] | 0%
CNc1ncnc2[nH]ncc12 [SKF-18355] | 0%
CCCCCc1nc2c(N)ncnc2n1CCCCC [SKF-97255] | 3%
C[C@@H](Oc1cc(-n2cnc3ccc(NC(=O)NC(C)(C)C)cc32)sc1C(N)=O)c1ccccc1Cl [GSK346294] | 22%
Cl.Oc1cccc(Nc2ccnc3cc(-c4ccncc4)ccc23)c1 [GW494601] | 28%
O=C1NC(=O)C(N2CCc3ccccc32)=C1c1cccc(Cl)c1 [SB-408010] | 26%
Cc1cn2c(=O)cc(N3CCOCC3)nc2n1Cc1cccc(Cl)c1Cl [GSK2334006] | 10%
Cl.Cl.Cl.Fc1ccc(-c2ncn(C3CCNCC3)c2-c2ccnc(Nc3ccccc3)n2)cc1 [SB-238039] | 0%
N#Cc1c(N2CCOCC2)sc(-c2ccn[nH]2)c1-c1ccc(Cl)cc1 | 14%
CC(=O)Nc1ccc(COc2ccc(Nc3ccnc4cc(-c5ccccn5)ccc34)cc2)cc1.Cl [GW440148] | 17%
O=c1cc(N2CCOCC2)nc2n(Cc3cccc(C(F)(F)F)c3)ccn12 [GSK2297543] | 20%
Fc1ccc(-c2nn3c(OCC(F)(F)F)cccc3c2-c2ccncc2)cc1 [GW514784] | 2%
Cc1cccc(-c2nc(Nc3ccc4ncsc4c3)c3ccccc3n2)n1 [GW867588] | 0%
